The panel holds about 83,000 compounds, 20% with a hit somewhere; the sample as a whole holds those more often.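 Note: values are percent growth. 100 is the growth of untreated cells, values between 100 and 0 indicate rising inhibition; between -100 and 0 indicates cell death.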 Activity calls are given as the source filed them. How the source made its calls: active means growth percent below 10; inactive means the rest.
The molecules below were run on NCI/ADR-RES ovarian (assay: NCI-60 one-dose screen, 48 h (100 = growth as untreated, 0 = no growth, -100 = all killed)). Settings: 10 µM unless noted.
In the case of `Nc1cc2ccccc2c(=O)n1NC(=O)c1ccc(I)cc1`, the growth is reported as 101% (inactive).
For `CC(=O)Nc1cccc(Nc2nc(N[C@H]3CCCc4ccccc43)c3ccccc3n2)c1`, the growth was 100% (inactive).
`CCN(CC)C(=O)N/C(N)=N/c1nc2ccccc2s1` was tested, and the growth was 23.3% (inactive).
In the case of `O=C(O)c1cccc(-c2ccc(/C=N/NC(=O)c3[nH]c4ccc(Br)cc4c3-c3ccccc3)o2)c1`, the growth is reported as 73.7% (inactive).
For `NS(=O)(=O)c1ccc(-n2cc(-c3cccc(NC(=O)c4cc(C(F)(F)F)cc(C(F)(F)F)c4)c3)nn2)cc1`, the growth was 81.6% (inactive).
`C[C@H](Nc1nc(NCCc2ccccc2)nc2ccccc12)c1ccccc1` was tested, and the growth was -73.9% (active).
For `C(=C\c1cc(/C=C/c2ccccc2)c2ccccc2n1)/c1ccccc1`, the growth was 69.7% (inactive).
For `C=C1CC[C@@H]2[C@]3(C)COC(c4cn(-c5ccccc5)nc4-c4ccccc4)O[C@@H]3CC[C@@]2(C)[C@@H]1C/C=C1/C(=O)OC[C@H]1O` (stereo partly drawn), the growth was -69.4% (active).
With `N#Cc1c(-c2cccc3ccccc23)cc(-c2cccc(OCC(=O)O)c2)[nH]c1=O` the growth was 99% (inactive).
In the case of `O=C(/C=C/c1cccc(OCc2ccc(F)cc2)c1)c1nc2ccccc2[nH]1`, the growth is reported as 72.5% (inactive).
For `CCOC(=O)C1=C(N)N(c2ccccc2)C2=C(C(=O)CC(C)(C)C2)C1c1cccc(Cl)c1Cl` (stereo not drawn), the growth was 51% (inactive).
`CC(C)c1ccc2c(N)c(C(=O)Nc3ccc(C(F)(F)F)cn3)sc2n1` was tested, and the growth was 25% (inactive).
With `COc1ccc2cc([C@H](C)C(=O)N/N=C/c3ccc(Br)cc3)ccc2c1` the growth was 98.2% (inactive).
With `CC(=O)Oc1ccccc1C(=O)[Se]CC(=O)Nc1cccc(C(F)(F)F)c1` the growth was -63.8% (active).
For `COc1ccc(NC(=O)c2sc3nc(C(C)C)ccc3c2N)cc1`, the growth was 59.6% (inactive).
`CC1=C(C(=O)OCc2ccccc2)C(c2c(O)cc(O)cc2O)n2c(nc3ccccc32)N1` (stereo not drawn) was tested, and the growth was 31% (inactive).
For `N#Cc1ccc(/C=N/NC(=O)c2[nH]c3ccc(Br)cc3c2-c2ccccc2)o1`, the growth was -40.9% (active).
For `CC1=C(C(=O)OC(C)C)C(c2cccc(O)c2)NC(=S)N1` (stereo not drawn), the growth was 105% (inactive).
`COc1cc(-c2ccc(/C=N/NC(=O)c3[nH]c4ccc(Br)cc4c3-c3ccccc3)s2)cc(OC)c1OC` was tested, and the growth was 71.7% (inactive).
In the case of `COc1cc(/C=C/C(=O)c2nnn(-c3ccc(Cl)cc3)c2C)cc(OC)c1OC`, the growth is reported as 8.27% (active).
With `CC1=C(C(=O)OCc2ccccc2)C(c2ccc(-n3cncn3)cc2)n2c(nc3ccccc32)N1` (stereo not drawn) the growth was 41.5% (inactive).
In the case of `COc1cc(-c2cc(-c3cccc(OCC(=O)O)c3)[nH]c(=O)c2C#N)cc(OC)c1OC`, the growth is reported as 104% (inactive).
For `CSc1ccc(C(=O)Nc2ccc3nn(/C(C#N)=C/c4ccccn4)nc3c2)cc1`, the growth was 2.33% (active).
For `CSc1ccc(NC(=O)c2ccc3nn(/C(C#N)=C/c4ccccn4)nc3c2)cc1`, the growth was -35.7% (active).
In the case of `CC1CCCCN1CCCNC(=O)N/C(N)=N/c1nc2ccccc2s1` (stereo not drawn), the growth is reported as 64.1% (inactive).
For `O=C(O)c1ccc(-c2ccc(/C=N/NC(=O)c3[nH]c4ccc(Br)cc4c3-c3ccccc3)s2)cc1`, the growth was 19.9% (inactive).
In the case of `CSc1ccccc1NC(=O)c1ccc2nnn(/C(C#N)=C/c3ccccn3)c2c1`, the growth is reported as -44.2% (active).
With `Clc1cccc(Cl)c1/C=C/c1cc(/C=C/c2ccc(Br)cc2)c2ccccc2n1` the growth was 95.5% (inactive).
`C=C1CC[C@@H]2[C@]3(C)COC(c4cn[nH]c4-c4ccc(OC)cc4)O[C@@H]3CC[C@@]2(C)[C@@H]1C/C=C1/C(=O)OCC1O` (stereo partly drawn) was tested, and the growth was 16.7% (inactive).
In the case of `CSc1ccc(C(=O)Nc2ccc3nnn(/C(C#N)=C/c4ccccn4)c3c2)cc1`, the growth is reported as 11.2% (inactive).
`CC(=O)Nc1cccc(Nc2nccc(N[C@@H](C)c3ccccc3)n2)c1` was tested, and the growth was 3.58% (active).
With `O=C(N/N=C/c1ccc(-c2ccc(O)cc2)s1)c1[nH]c2ccc(Br)cc2c1-c1ccccc1` the growth was -27.4% (active).
For `COc1cc(CNC(=O)/C=C/c2ccc3c(c2)OCO3)ccc1OCc1cn(-c2cccc(C(F)(F)F)c2)nn1`, the growth was 4.67% (active).
For `O=C(O)c1ccc(-c2ccc(/C=N/NC(=O)c3[nH]c4ccc(Br)cc4c3-c3ccccc3)o2)cc1`, the growth was 18.1% (inactive).
In the case of `CCCCOc1ccc(NC(=O)c2sc3nc(C)ccc3c2N)cc1`, the growth is reported as -39.3% (active).
For `Cc1ccc2c(N)c(C(=O)Nc3ccc(-c4ccccc4)cc3)sc2n1`, the growth was 50.5% (inactive).
In the case of `COc1ccc2nc(Nc3cccc(NC(=O)c4ccc(CN5CCCN(C)CC5)c(C(F)(F)F)c4)c3)ccc2c1`, the growth is reported as -43.1% (active).
In the case of `N#Cc1c(-c2cccnc2)cc(-c2ccc3ccccc3c2)[nH]c1=O`, the growth is reported as 75.3% (inactive).

Reference: PubChem BioAssay (NCI)
